# Reference: PubChem BioAssay (EPA / NIEHS)
# The source made the active and inactive calls. Rule for the calls: active = hit-call score of the fitted dose curve at least 0.9, where 1 is the maximum; inactive = score below 0.9.
# Read-out: Forkhead box O1 (FOXO1), FOXO1 (gene 2308)
# Assay: LTEA_HepaRG_FOXO1: Life Technologies and Expression Analysis (LTEA) Assay for Forkhead box O1 (FOXO1) using HepaRG (AID 2283456)
# Conditions: mRNA level, 48 h; actives raise or lower the signal
# Procedure: LTEA_HepaRG is a cell based, multiplexed-readout assay that uses HepaRG, a human liver cell line, with measurements taken at 48 hours after chemical dosing on a 96-well plate.LTEA_HepaRG_FOXO1 is one of 102 assay component(s) measured in the LTEA HepaRG cell culture assay. It is a marker of Cell proliferation, survival, death.Data from the assay component LTEA_HepaRG_FOXO1 was analyzed into 1 endpoint. This assay endpoint, LTEA_HepaRG_FOXO1, was analyzed with bidirectional fitting relative to DMSO as the negative control and baseline of activity. Using a type of inducible reporter, measures of mRNA induction for gain or loss-of-signal activity can be used to understand regulation of transcription factor activity. To generalize the intended target to other relatable targets, this assay endpoint is annotated to the dna binding intended target family, where the subfamily is forkhead box protein.
# A total of 1060 chemcials from the ToxCast library were tested in eight-point concentration-response experiments. Cell culture and cytotoxicity assays were conducted at Thermo Fisher Scientific's Custom Services facility (Madison, WI). A single lot of human HepaRG cells (Thermo Fisher Scientific, Frederick, MD) was used for the cell culture experiments. 96-well format collagen type I coated plates of human HepaRG cells were prepared using established methods. Briefly, cryopreserved HepaRG cells were thawed, plated at a density of approximately 100,000 cells/well in HepaRG Thaw, Plate, and General Purpose media (HPRG770, Thermo Fisher Scientific), and incubated for 48 hours. 0.5% DMSO was selected as vehicle control to balance the requisite need of DMSO in HepaRG cultures to maintain differentiation (for example, baseline metabolism, proportions of hepatocytes vs. cholangiocytes), while enabling further hepatic receptor pathway activation (for example, PXR and CAR) in response to chemical exposure. 48 hours after plating, the culture medium was replaced with HepaRG Serum-Free Incudtion Media. Cells were exposed to each test chemical in duplicate and maintained in CO2 incubators for another 48 hours. Chemical plates were thawed to room temperature and 200x concentrations of treatment groups were prepared. 8-point conentration-reponse curves were made with the highest exposure at 100 uM, followed by half-log dilutions, all in 0.5% DMSO. Each test plate contained variouse controls, induction positive controls (1mM phenobarbital), cytotoxicity positive controls ([…] aflatoxin B1), vehicle controls (0.5% DMSO), and total lysis controls (0.5% DMSO). Cell morphology images were taken using an Essen IncuCyte FLR automated microscope, with six 96-well plates imaged in about 24 minutes. Images were captured and exported and JPEG files. Spent culture media was transfered to black-well plates for the LDH assay, and remaining media was sorted at -80 C for later use. Cells were treated with RLT buffer and frozen until shipped for gene expression analysis. Total RNA was isolated from the cell suspension in 75 uL of Buffer RLT (Qiagen, Germantown, MD 20874) by Quintiles/Expression Analysis (Durham, NC) using a custom isolation procedure. Total RNA from each plate well was transferred to a preamplification plate. Fluidigm's 96.96 Dynamic ArrayTM (Fluidigm, Amsterdam, the Netherlands) technology was used for gene expression analyses by quantitative reverse transcription polymerase chain reaction (qRT-PCR, performed by Quintiles/Expression Analysis, Durham, NC)89. Standard TaqManTM Assays (Applied Biosystems/ThermoFisher Scientific, Foster City, CA) were used to assess the expression of 93 genes selected based on their selectivity and sensitivity to important hepatic receptors known to be modulated by environmental chemicals; importance in human hepatocyte functionality; and hepatotoxicity. […]
SMILES,outcome,AC50
COC(=O)NC(=S)Nc1ccccc1NC(=S)NC(=O)OC,inactive,–
CC(C)N1C(=O)N(c2ccccc2)CSC1=NC(C)(C)C,inactive,–
Cc1ccc(N=CN(C)C=Nc2ccc(C)cc2C)c(C)c1,inactive,–
CCCC(=NOCC)C1=C(O)CC(CC(C)SCC)CC1=O (stereo not given),inactive,–
Cc1c(COC(=O)[C@@H]2[C@H](/C=C(\Cl)C(F)(F)F)C2(C)C)cccc1-c1ccccc1,inactive,–
O=c1n(Cl)c(=O)n(Cl)c(=O)n1Cl,inactive,–
CC(C)(C)C(=O)C(Oc1ccc(Cl)cc1)n1cncn1 (stereo not given),inactive,–
COP(=O)(OC)O/C(C)=C/C(=O)N(C)C,inactive,–
CCOC(=O)C(C)OC(=O)c1cc(Oc2ccc(C(F)(F)F)cc2Cl)ccc1[N+](=O)[O-] (stereo not given),inactive,–
O=C(O)c1c(Cl)ccc2cc(Cl)cnc12,inactive,–
CC(C)Oc1cccc(NC(=O)c2ccccc2C(F)(F)F)c1,inactive,–
Cc1cc(C)nc(Nc2ccccc2)n1,inactive,–
COc1cc(OC)nc(NC(=O)NS(=O)(=O)c2ncccc2OCC(F)(F)F)n1,inactive,–
CC1(C)CON(Cc2ccccc2Cl)C1=O,inactive,–
CS(=O)(=O)c1ccc(C(=O)C2C(=O)CCCC2=O)c([N+](=O)[O-])c1,inactive,–
N#Cc1c(Cl)cccc1Cl,inactive,–
CCOc1nc(F)cc2nc(S(=O)(=O)Nc3c(Cl)cccc3Cl)nn12,inactive,–
O=C1C2CC=CCC2C(=O)N1SC(Cl)(Cl)Cl (stereo not given),–,77.1 µM (active)
CCC(C)n1c(=O)[nH]c(C)c(Br)c1=O (stereo not given),inactive,–
CCNP(=S)(OC)O/C(C)=C/C(=O)OC(C)C (stereo not given),inactive,–

SMILES,outcome,AC50
CN/C(=N\[N+](=O)[O-])NCc1cnc(Cl)s1,inactive,–
CCN(CC)C(=O)C(C)Oc1cccc2ccccc12 (stereo not given),inactive,–
Cn1c(-c2ccccc2)cc(-c2ccccc2)[n+]1C,–,77.7 µM (active)
Nc1c(Cl)c(Cl)nc(C(=O)O)c1Cl,inactive,–
COP(=S)(OC)Oc1ccc([N+](=O)[O-])c(C)c1,inactive,–
CN=C=S,inactive,–
COC(=O)c1c(C(F)F)nc(C(F)(F)F)c(C2=NCCS2)c1CC(C)C,inactive,–
CC1(C)CCC(=Cc2ccc(Cl)cc2)C1(O)Cn1cncn1 (stereo not given),inactive,–
CCCCC(C#N)(Cn1cncn1)c1ccc(Cl)cc1 (stereo not given),inactive,–
CCSC(=O)N1CCCCCC1,inactive,–
C=C(C)CN(CC)c1c([N+](=O)[O-])cc(C(F)(F)F)cc1[N+](=O)[O-],inactive,–
CC(C)=CC1C(C(=O)OCc2coc(Cc3ccccc3)c2)C1(C)C (stereo not given),inactive,–
COCC(=O)N(c1c(C)cccc1C)C(C)C(=O)OC (stereo not given),inactive,–
CC(C)NC(=O)N1CC(=O)N(c2cc(Cl)cc(Cl)c2)C1=O,inactive,–
Clc1nc(Cl)nc(Nc2ccccc2Cl)n1,inactive,–
CCOc1nc(C(Cl)(Cl)Cl)ns1,–,1 µM (active)
CC(C)N1C(=O)c2ccccc2NS1(=O)=O,inactive,–
COC(=O)NS(=O)(=O)c1ccc(N)cc1,inactive,–
Cc1nc(N(C)C)nc(OC(=O)N(C)C)c1C,inactive,–
CCOP(=O)(OCC)Oc1nc(Cl)c(Cl)cc1Cl,inactive,–
